# Not all results are given here.
# aSyn UTR act: Activators working through SNCA 5'UTR binding (MLPCN). activity score, % (tested at 7.5 µM), hits read low. 300,000 compounds, 7.1% hits. AID 1814. alpha-synuclein 5'UTR reporter, activators screen; in the data active means activity score below about -60%
# * = called active by the depositor.
SMILES,aSyn UTR act
COc1ccc2cc(S(=O)(=O)c3ccccc3)c(=O)oc2c1,-75*
NNC(=O)c1cccc(COc2ccccc2Br)c1,-72*
COC(=O)c1ccc(NC(=O)NC2CCCCC2)cc1,-117*
CC1CCc2sc(C(=O)NCc3ccccn3)cc2C1 (centres undefined),-112*
COc1ccc(C(=O)Cc2ccc(OC)c(OC)c2)cc1,-109*
Oc1ccccc1N=Nc1ccccc1O,58
CSc1ccccc1OCc1cc(C(=O)NC(C)c2cnn(C)c2)no1 (centres undefined),-62*
COc1ccc(N2CCN(c3nccs3)CC2)cc1,-154*
Cc1ccc2nc(SC(C)C(=O)N3CCOCC3)[nH]c2c1 (centres undefined),-94*
O=C(CNC(=O)c1cccc(F)c1)N/N=C/c1ccc([N+](=O)[O-])s1,-105*
CCOc1ccc(N/C=C/C(=O)c2ccc(C)cc2)c([N+](=O)[O-])c1,-198*
CN(C)/C=C1\C(=O)N(c2ccc(Cl)cc2)CS1(=O)=O,-126*
CCCCOc1ncnc2c1[nH]c1ccc(F)cc12,-118*
Cc1ccc(C(=O)Nc2ccc([N+](=O)[O-])cn2)o1,-93*
COc1cc(/C=C2/C(=N)N3N=C(CC(=O)N4CCOCC4)SC3=NC2=O)ccc1OCc1ccccc1,-129*
O=C(Nc1nnc(C2CC2)s1)C1Cc2ccccc2CN1S(=O)(=O)c1cccs1 (centres undefined),-66*
O=C(Nc1ccc2c(c1)OCO2)Nc1ccc(Br)cn1,-157*
Cc1ccc(NC(=O)CNCc2cccs2)c(Br)c1,-119*
N#C/C(=C/c1ccncc1)c1nc2ccccc2s1,-89*
CCn1cnc2cc(NCc3ccc(Br)cc3)ccc21,-140*
CCc1nc2ccc(C(=O)NC3CCC(C)CC3)cc2nc1CC (centres undefined),-86*
O=C(NCCS(=O)(=O)N1CCN(c2ccc(F)cc2)CC1)c1ccc(Br)o1,127
Cc1cc(C(=O)CSc2ncccn2)c(C)n1-c1cccc(F)c1,-84*
Brc1ccc(CNc2ccc3ncccc3c2)cc1,-194*
Cc1cc(C(=O)CS(=O)(=O)c2ccccc2)cc(C)c1O,-85*
SMILES,aSyn UTR act
Cc1ccc(-c2cc(=O)c3ccccc3[nH]2)cc1,-77*
CCc1ccc(C(=O)Nc2ccc3nc(C)ccc3c2)cc1,-178*
COc1ccc(/C=C2\COc3ccccc3C2=O)c(OC)c1,-140*
Oc1c(C(Nc2nc3ccccc3s2)c2ccco2)ccc2cccnc12 (centres undefined),66
CC(=O)c1sc(N/N=C/c2cccc(O)c2)nc1C,-338*
O=c1[nH]c2ccccc2nc1CCc1ccccc1,-90*
O=c1c2ccccc2oc2ccc(NCCCN3CCOCC3)cc12,-108*
O=[N+]([O-])c1cc(Cl)cc2c1nc(NCCO)c1ccccc12,-207*
O=C(NC(=S)Nc1ccc(Cl)cn1)c1cccs1,-92*
CC1CCN(C(=O)c2cc(-c3ccccc3O)on2)CC1,-82*
COc1ccc2nc(/C=N/NC(=O)CCCCCNC(=O)OC(C)(C)C)ccc2c1,-70*
COc1cc2c(cc1NC(=O)Nc1ccccc1)oc1ccccc12,-67*
O=C1c2ccccc2C(O)N1c1ccc(Cl)cc1 (centres undefined),-67*
O=c1[nH]c2ccccc2nc1/C=C/c1ccc(O)cc1,-214*
O=C(Nc1ccc(-c2nc3ccccc3s2)c(OC(=O)c2ccccc2)c1)c1ccccc1,-175*
O=C(/C=C/c1cccs1)Nc1cccnc1,-175*
O=C(/C=C/c1ccc(F)cc1)NC(=S)Nc1ccccc1O,-210*
NC(=O)N/N=C/c1ccc2cccc(OCc3ccccc3)c2n1,60
O=S(=O)(Nc1cccc(-c2ccc(N3CCCCCC3)nn2)c1)c1ccc(F)cc1,-146*
CC(=O)n1c2ccccc2c2nc3ccccc3nc21,-98*
CCS(=O)(=O)N1Cc2ccccc2CC1C(=O)Nc1cccc(C)c1 (centres undefined),-102*
O=C(CN1C(=O)S/C(=C\c2ccc(O)cc2)C1=O)c1ccccc1,-157*
CCc1cc2cc(C(=O)Nc3ccccc3F)sc2s1,-134*
CC(C)CCn1c(SCc2ccc(Cl)cc2)nc2c1c(=O)[nH]c(=O)n2C,57
COc1ccc(NC(=O)c2cc(C3CC3)on2)c(OC)c1,-200*
SMILES,aSyn UTR act
Nc1ccc(N2CCCCC2)cc1N1CCCCC1,85
Cn1cnnc1SCC(=O)Nc1ccc2nc(SCc3ccccc3Cl)sc2c1,-101*
c1ccc(OCCOc2cccc3cccnc23)cc1,-94*
COc1ccc(NC(=S)N2CCc3ccccc3C2)cc1,-82*
CS(=O)(=O)c1nc(-c2cccs2)cc(C(F)(F)F)n1,-90*
O=C(Nc1ccc2c(c1)CCC2)c1cccc(OC(F)F)c1,-126*
O=C(Nc1cccc(-c2ccc(N3CCOCC3)nn2)c1)c1ccc(Cl)cc1,-86*
CCCOc1ccc(/C=N/Nc2ccccn2)cc1OC,-177*
C=CCN1N=C(/C=C/c2ccc(OC)cc2)CCC1=O,-84*
O=C(Nc1ccc2oc(-c3ccccc3F)nc2c1)c1cncc(Br)c1,-65*
O=C(NCCc1ccccc1)c1ccccc1NC(=O)C1CC=CCC1C(=O)O (centres undefined),-133*
Cc1ccc(NC(=O)C2CCCN(c3ncccn3)C2)cc1C (centres undefined),-125*

# Compound activity deposited in PubChem by Broad Institute.
